20 compounds from PubChem BioAssay (NCI) can be followed below.

The panel holds about 79,000 compounds, 15% with a hit somewhere; the sample as a whole holds those more often. Values without a mark were called inactive. Activity calls are given as the source filed them. No stated cut-off is given here; in the data, active means growth inhibition above about 70%; inactive means the rest.

The nature of test [1]: NCI Yeast Anticancer Drug Screen. Data for the rad50 strain (AID 155).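 Further: 0% = growth of vehicle-only cultures of the same strain.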 The note with it: S. cerevisiae rad50 strain growth inhibition; at 50.0 µM; stronger effect = higher value. Summed up:
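Growth of the mutant yeast was measured after compound exposure and referenced to vehicle-treated cultures.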

Test [2] in a line: NCI Yeast Anticancer Drug Screen. Data for the mec2-1 strain (AID 157). The note with it: S. cerevisiae mec2-1 strain, at 50.0 µM, stronger effect = higher value. Summed up:
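mec2-1 yeast strain, carrying an alteration in DNA damage repair or cell cycle control, was exposed to compounds; growth inhibition was measured relative to vehicle-treated controls.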

Test [3] in a line: NCI Yeast Anticancer Drug Screen. Data for the sgs1 mgt1 strain (AID 161).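 Further: 0% = growth of cultures given vehicle only.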 The note with it: S. cerevisiae sgs1 mgt1 strain, at 50.0 µM, stronger effect = higher value. The gist of the method: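 Percent growth inhibition was derived by comparing compound-exposed mutant yeast with vehicle-exposed cultures. The strain carries alterations in DNA damage repair.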
The nature of test [4]: NCI Yeast Anticancer Drug Screen. Data for the cln2 rad14 strain (AID 165).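 Further: 0% = growth equal to vehicle treated cultures.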 The note with it: S. cerevisiae cln2 rad14 strain, at 50.0 µM, stronger effect = higher value. Summed up:
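Yeast carrying cln2 and rad14 alterations (cell cycle control and DNA damage repair) were exposed to compounds. Growth inhibition was measured against vehicle-treated controls.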

Test [5] is described as follows: NCI Yeast Anticancer Drug Screen. Data for the bub3 strain (AID 167). The note with it: S. cerevisiae bub3 mutant strain, at 50.0 µM, stronger effect = higher value. Summed up:
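Whole-cell yeast assay. The mutant strain was incubated with compounds, and growth inhibition was determined by comparison with vehicle-treated cells.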

Test [6] can be described thus: NCI Yeast Anticancer Drug Screen. Data for the mlh1 rad18 strain (AID 175). The note with it: S. cerevisiae mlh1 rad18 strain growth inhibition; at 50.0 µM; stronger effect = higher value. The gist of the method: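 Growth inhibition of the yeast strain was measured after compound exposure and expressed relative to vehicle-treated controls. The strain carries defined defects in DNA damage repair.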

Consider `O=C(O)c1ccc(C2=Cc3cc(Cl)ccc3OC2)cc1`, for which the growth inhibition in test [1] is 19.6%; in test [2], -5.1%; in test [3], -19.4%; in test [4], 26.2%; in test [5], -15.1%; in test [6], -11.1%.

As to `C/C=C/C=N/NS(=O)(=O)c1ccc(C)cc1`, the growth inhibition is 11.3% in test [1]; 17.8% in test [2]; -4.1% in test [3]; -45.4% in test [4]; -1% in test [5]; -12.4% in test [6].

On to `OC1c2ccccc2CC1Br` (stereo not given), for which the growth inhibition in test [1] is -4.8%; in test [2], -3.8%; in test [3], -9.25%; in test [4], -25.4%; in test [5], 7.65%; in test [6], -8.15%.

On to `C/C(CC1CCCCC1)=N\NC(N)=O`, for which the growth inhibition in test [1] is 0.25%; in test [2] it was 1.35%; in test [3], -5.8%; in test [4], 13.2%; in test [5], -10.9%; in test [6] it was -27.1%.

Take `O=C(O)C(=O)O.[NH-]CC(O)CN(CC(O)CO)c1ccccc1.[Pt+2]` (stereo not given): the growth inhibition was 23.2% in test [1]; 1.35% in test [2]; 6.85% in test [3]; 21.7% in test [4]; -1.45% in test [5]; 11.1% in test [6].

For the compound `Nc1ccc(Br)cc1C(=O)O`, the growth inhibition in test [1] was 4.2%; in test [2], -1.15%; in test [3], -17.4%; in test [4], -3.2%; in test [5] it was 23.6%; in test [6], -3.3%.

For `COc1cc(/C=C2/C(=O)N(C(=O)c3ccccc3O)N=C2C)ccc1O`, the growth inhibition in test [1] is -6.55%; in test [2], -10.3%; in test [3], -9.4%; in test [4], 9.75%; in test [5], 1.65%; in test [6], -13.9%.

As to `COC(=O)CC1(O)C=CCCC1c1ccccc1` (stereo not given), the growth inhibition in test [1] was -23.2%; in test [2], -7.6%; in test [3] it was 2.35%; in test [4] it was 0.3%; in test [5], -7.5%; in test [6], -35%.

Regarding `O=C(O)c1cc(=O)[nH]c(SCc2ccc(Cl)cc2Cl)n1`, the growth inhibition in test [1] was -14.4%; in test [2], 14.5%; in test [3], -7.05%; in test [4], -10.2%; in test [5] it was 9.6%; in test [6], -1.35%.

As for `CC(=O)CC(=O)Nc1cccc(O)c1`, the growth inhibition in test [1] is -15%; in test [2], -21.8%; in test [3], -14.9%; in test [4], 11.8%; in test [5], -3.85%; in test [6] it was -2.85%.

For `O=C(O)c1ccc([N+](=O)[O-])cc1OCc1ccccc1`, the growth inhibition in test [1] was 13.4%; in test [2], -5.1%; in test [3], 12.9%; in test [4], -39%; in test [5] it was -3.4%; in test [6], 3.95%.

For `CC(C)(C)N1CC(C(O)c2ccccc2)C1c1ccccc1` (stereo not given), the growth inhibition in test [1] was -8.05%; in test [2], 0.25%; in test [3] it was -17.2%; in test [4], -13.6%; in test [5], -11.4%; in test [6], -2.5%.

Regarding `Oc1ccc(N2CCOCC2)cc1`, the growth inhibition was 0.45% in test [1]; 16.8% in test [2]; 3.05% in test [3]; -32% in test [4]; 25.6% in test [5]; 8.5% in test [6].

With `O=C(OC[P+](c1ccccc1)(c1ccccc1)c1ccccc1)c1ccccc1`, the growth inhibition in test [1] was 44%; in test [2], 47.1%; in test [3] it was 44.9%; in test [4], 33.8%; in test [5], 38.6%; in test [6], 81.2% (active).

In the case of `Cc1nc(N)sc1C(=O)/C=C\c1ccc2c(c1)OCO2`, the growth inhibition in test [1] was 21.4%; in test [2], -3.2%; in test [3] it was 23.4%; in test [4], 10.3%; in test [5] it was 5.2%; in test [6], 35.4%.

`CC(C)Cc1[nH]nc2c1C(=O)C(Nc1ccccc1)=CC2=O`: the growth inhibition is 22.5% in test [1]; 25.3% in test [2]; 12.6% in test [3]; -7.65% in test [4]; 2.75% in test [5]; 23.4% in test [6].

On to `O=C(O)/C(=C/C=C/c1ccccc1)c1csc(-c2nc(/C(=C\C=C\c3ccccc3)C(=O)O)cs2)n1`, for which the growth inhibition is 22% in test [1]; 13.3% in test [2]; 19.4% in test [3]; 16.9% in test [4]; 19.1% in test [5]; 9.15% in test [6].

With `C=C1C(=O)OC2C=C(C)CC3C=C(CCC=C(C)CCC12)C(=O)O3` (stereo not given), the growth inhibition in test [1] was 0.5%; in test [2], -33.5%; in test [3] it was -13.2%; in test [4] it was 4.9%; in test [5] it was -27.8%; in test [6], -17.7%.

As for `O=C(O)C#Cc1cccc(Cl)c1`, the growth inhibition in test [1] is -20.4%; in test [2], -24.3%; in test [3], -14.1%; in test [4], -9.9%; in test [5] it was -16.5%; in test [6], -12.8%.

For `O=C1C(CN2CCCCC2)CCC1CN1CCCCC1` (stereo not given), the growth inhibition was 23.9% in test [1]; 15% in test [2]; 30.8% in test [3]; 9.95% in test [4]; 14.1% in test [5]; 51.5% in test [6].
